PubChem BioAssay
Results filed as inconclusive are left out. Activity calls are given as the source filed them.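 The calls were made as follows, unless noted: active = viability increase at or above a cutoff of the median across tested compounds plus 3 SD (cut at about 8.5% in these data, passing the limit was not always enough); inconclusive = some gains above the cutoff, reason not given; inactive = the rest.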

How the values were obtained:
[1] = Her2 expression decrease, cell viability multiplex – SKBR3 breast tumor cells, AlphaScreen, ATP viability, primary screen (AID 461;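 active = Her2 level under about 52% in both replicate screens, with viability over 70% of control, limit read from the data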;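 as to Her2 level: lower value means less Her2 protein in the cells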;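 as to viability: percent of carrier control wells set as 100% viability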); conditions: SKBR3 Her2 protein level, 18-24 h, measured here: SKBR3 viability, ATP luminescence, at 10 µM
[2] = target: Receptor tyrosine-protein kinase erbB-2 (Homo sapiens) (UniProt P04626); test: as above; conditions: 18-24 h, at 10 µM, stronger effect = lower value
Receptor tyrosine-protein kinase erbB-2 (Homo sapiens), sequence (P04626 whole entry, looked up): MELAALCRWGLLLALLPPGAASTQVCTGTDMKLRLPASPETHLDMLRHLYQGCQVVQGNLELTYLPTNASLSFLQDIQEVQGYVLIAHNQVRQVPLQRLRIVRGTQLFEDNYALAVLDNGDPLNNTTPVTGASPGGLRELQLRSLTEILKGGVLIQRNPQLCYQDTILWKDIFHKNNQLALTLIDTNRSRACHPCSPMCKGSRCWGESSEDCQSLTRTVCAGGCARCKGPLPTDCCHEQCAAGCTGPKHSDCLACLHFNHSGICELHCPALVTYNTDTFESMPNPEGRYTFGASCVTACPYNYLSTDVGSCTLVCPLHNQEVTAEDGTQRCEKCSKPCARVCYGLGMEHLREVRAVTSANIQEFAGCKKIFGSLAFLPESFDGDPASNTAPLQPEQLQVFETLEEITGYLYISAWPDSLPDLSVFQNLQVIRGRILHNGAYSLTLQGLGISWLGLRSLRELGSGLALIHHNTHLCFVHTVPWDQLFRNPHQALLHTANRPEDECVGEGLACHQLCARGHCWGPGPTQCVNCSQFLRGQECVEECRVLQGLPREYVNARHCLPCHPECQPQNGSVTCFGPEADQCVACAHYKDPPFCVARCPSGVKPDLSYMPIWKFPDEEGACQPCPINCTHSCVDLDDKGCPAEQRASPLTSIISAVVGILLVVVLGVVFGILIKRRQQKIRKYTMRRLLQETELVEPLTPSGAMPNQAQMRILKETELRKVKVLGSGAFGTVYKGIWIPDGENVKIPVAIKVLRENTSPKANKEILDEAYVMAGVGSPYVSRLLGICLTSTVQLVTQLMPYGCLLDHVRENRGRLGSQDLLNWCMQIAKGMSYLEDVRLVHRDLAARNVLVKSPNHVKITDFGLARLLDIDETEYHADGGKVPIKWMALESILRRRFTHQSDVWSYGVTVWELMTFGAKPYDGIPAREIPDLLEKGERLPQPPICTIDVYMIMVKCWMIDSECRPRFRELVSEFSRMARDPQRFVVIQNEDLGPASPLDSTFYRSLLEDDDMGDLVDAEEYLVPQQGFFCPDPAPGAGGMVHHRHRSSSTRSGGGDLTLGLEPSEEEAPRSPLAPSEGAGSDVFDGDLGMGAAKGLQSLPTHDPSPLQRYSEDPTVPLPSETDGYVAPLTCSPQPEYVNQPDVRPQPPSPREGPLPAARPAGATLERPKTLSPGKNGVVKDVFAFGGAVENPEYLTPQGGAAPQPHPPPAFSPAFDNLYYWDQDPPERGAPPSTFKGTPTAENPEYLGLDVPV

[3] = reduced viability of SK-BR-3 breast cancer cells – cell-based, 24 h, human, pilot screen (AID 572;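 active = viability at or below 10% of carrier control in both of two separate runs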;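 also: compound exposure lasted between 18 and 24 h rather than exactly 24 h; 100% = carrier-treated control wells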); conditions: SK-BR-3 viability, CellTiter-Glo luminescence, at 10 µM, stronger effect = lower value
[4] = HUVEC growth inhibition – cell-based, human, primary screen (AID 575;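 active = viability at or below 30% in both replicate assays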;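 also: 100% = median of untreated cell wells with 0.1% DMSO on each plate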); conditions: HUVEC proliferation, CellTiter-Glo luminescence, 72 h; at 10 µM; stronger effect = lower value
[5] = H69AR cell proliferation blockers – human, duplicate replicates, primary screen (AID 580;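 active = viability at or under a set limit in both replicates, limit being median viability minus 3 SD, cut at about 48% in these data, passing the limit was not always enough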;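 also: 100% = mean luminescence of untreated wells and 0% = no signal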); conditions: H69AR lung tumor cells viability, ATP luminescence, 72 h; at 10 µM; stronger effect = lower value
[6] = MRP1 drug-resistance reversers in H69AR cells – cell-based, doxorubicin co-treatment, pilot screen (AID 601;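 active = viability loss from added drug above about 55%, and viability with drug at most 40%, in both replicates, limit read from the data, passing the limit was not always enough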); conditions: CellTiter-Glo, 72 h, at 10 µM; for differential viability (reversal): stronger effect = higher value
[7] = yeast transport mutant growth inhibition pilot in 384-well plates, post-Golgi transport modulator project (AID 636; in the data active = inhibition above about 31%); conditions: absorbance 615 nm, about 18 h, stronger effect = higher value
[8] = growth suppression of yeast trafficking mutant, preliminary HTS, modulators of trafficking downstream of Golgi apparatus project, 1536-format plate, OD 615 nm (AID 637; in the data active = inhibition above about 30%); conditions: yeast transport mutant growth, absorbance 615 nm, 18 h; stronger effect = higher value
[9] = S. cerevisiae growth inhibition in permissive medium (OD615), pilot counter-assay for S. cerevisiae lifespan shortening project, permissive growth control (AID 705;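 active = growth inhibition above 25% in both replicates, a cutoff set 3 SD above the mean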); conditions: OD615, 24 h, at 10 µM, stronger effect = higher value
[10] = S. cerevisiae growth inhibition in restrictive medium, OD615, pilot screen, restrictive growth control, yeast lifespan reduction project (AID 706;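 active = growth inhibition above a set limit, 3 SD over mean compound inhibition, in both replicates, cut at about 43% in these data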;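 also: modified DeaD lifespan yeast strain shifted to restrictive glucose medium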); conditions: OD615, 48 h, at 10 µM, stronger effect = higher value
[11] = doxorubicin toxicity protection in MRP-1 cells – H69AR cells, CellTiter-Glo, duplicate, MRP-1 activator project, pilot screen (AID 807); conditions: H69AR viability with doxorubicin, CellTiter-Glo luminescence; at 10 µM; stronger effect = higher value;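 also: compound pretreatment 18-22 h then 72 h combined with doxorubicin; 0% = doxorubicin alone and 100% = vehicle without doxorubicin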
[12] = viability of HCT116 without oncogenic beta-catenin – human colon tumor cells, pilot screen (AID 823;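 active = cell viability at or below a set limit in both duplicate runs, the limit being the all-compound median minus 4 SD, cut at about 23% in these data, passing the limit was not always enough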;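 also: 0% = wells killed by 20 µM Hyamine and 100% = untreated DMSO cell wells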); conditions: HCT116 beta-catenin knockout viability, CellTiter-Glo, 60 h; at 10 µM; stronger effect = lower value
[13] = viability of PTEN-null HCT116 cells – cell-based, HCT116 clonal line, CellTiter-Glo, pilot screen (AID 824;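 active = viability at or below 27.92% in each of two runs, the all-compound median minus 4 SD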;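 also: 0% = 20 µM Hyamine control and 100% = vehicle cell control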); conditions: HCT116 PTEN-deleted viability, 60 h, at 10 µM, stronger effect = lower value
[14] = RAM pathway blockade in budding yeast – dse1pr::URA3 reporter, 5-FOA selection, pilot screen (AID 869;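 active = inhibition over a set limit, the all-compound mean plus 3 SD, in both replicate runs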;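 also: 0% = DMSO wells with no growth and 100% = 10 µM 1-NA-PP1 with full growth; RAM network block rescues cells from 5-FOA so hits raise OD615 growth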); conditions: S. cerevisiae dse1pr::URA3 5-FOA growth, OD615, 2 d; at 10 µM; stronger effect = higher value; strain carries analog-sensitive mutant Cbk1 kinase
[15] = RAM signaling pathway blockade in yeast – S. cerevisiae, Pdr1DBD-CYC8 efflux-inhibited sensitized strain, primary screen (AID 1298;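 active = RAM network inhibition above 8.4% in each of two replicates, 3 SD over the compound average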;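 also: 0% = DMSO untreated cells without growth and 100% = 10 µM 1-NA-PP1 full growth; higher means more yeast growth rescued from 5-FOA killing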); conditions: S. cerevisiae cbk1-as DSE1-URA3 strain, 5-FOA growth OD615, 2 d; at 50 µM; stronger effect = higher value
[16] = H69AR cells + 2 uM doxorubicin, measured here: viability with 2 uM doxorubicin, stronger effect = lower value
[17] = H69AR cells, compound alone cytotoxicity

O=C(NCc1cccs1)C(Cc1ccccc1)n1cccc1 (stereo not drawn)
inactive: Her2 level [2] 110% | viability [3] 114% | viability [4] 106% | viability [5] 94.6% | differential viability (reversal) ([6]; H69AR cells + 2 uM doxorubicin) 8.57% | inhibition [7] -1.67% | inhibition [8] -5.67% | growth inhibition [9] 3.97% | growth inhibition [10] -4.98% | viability increase [11] 0.04% | viability [12] 92.6% | viability [13] 89.9% | inhibition [14] 3.21% | RAM network inhibition [15] 3.72%
94.6%: viability [6, 17]
114%: viability [1]
86%: viability [6, 16]

COc1ccc(-n2c(Cc3cccn3C)nnc2SCC(=O)Nc2ccccc2)cc1
88.5%: viability [1]
82.2%: viability [6, 17]
88.9%: viability [6, 16]
inactive: Her2 level [2] 104% | viability [3] 88.5% | viability [4] 99% | viability [5] 82.2% | differential viability (reversal) ([6]; H69AR cells + 2 uM doxorubicin) -6.77% | inhibition [7] -5.87% | inhibition [8] 4% | growth inhibition [9] 1.29% | growth inhibition [10] 15.6% | viability increase [11] -2.51% | viability [12] 99.5% | viability [13] 85.3% | inhibition [14] 2.68% | RAM network inhibition [15] 2.14%

CCN(CC)c1ccc(NC(=O)c2nc3nc(C)cc(C(F)F)n3n2)cc1
122%: viability [1]
84.4%: viability [6, 17]
inactive: Her2 level [2] 102% | viability [3] 122% | viability [4] 81.6% | viability [5] 84.4% | differential viability (reversal) ([6]; H69AR cells + 2 uM doxorubicin) 6.97% | inhibition [7] -3.6% | inhibition [8] 6.72% | growth inhibition [9] -8.26% | growth inhibition [10] -10.5% | viability increase [11] 0.23% | viability [12] 95.2% | viability [13] 88% | inhibition [14] 0.83% | RAM network inhibition [15] 1.16%
77.4%: viability [6, 16]

CC(CCc1ccccc1)NC(=O)C1CCCN(c2nnc(-n3cccc3)s2)C1 (stereo not drawn)
89.5%: viability [1]
82%: viability [6, 16]
82.6%: viability [6, 17]
inactive: Her2 level [2] 86.5% | viability [3] 89.5% | viability [4] 97.1% | viability [5] 82.6% | differential viability (reversal) ([6]; H69AR cells + 2 uM doxorubicin) 0.56% | inhibition [7] -0.38% | inhibition [8] -3.17% | growth inhibition [9] -16.5% | growth inhibition [10] 0.105% | viability increase [11] -1.84% | viability [12] 93.5% | viability [13] 96% | RAM network inhibition [15] 2.83%

O=C1c2ccccc2C(Nc2ccc(F)cc2F)N1CCN1CCOCC1 (stereo not drawn)
78.2%: viability [6, 17]
81.9%: viability [6, 16]
83%: viability [1]
inactive: Her2 level [2] 83% | viability [3] 83% | viability [4] 87.8% | viability [5] 78.2% | differential viability (reversal) ([6]; H69AR cells + 2 uM doxorubicin) -3.69% | inhibition [7] -5.73% | inhibition [8] 3.17% | growth inhibition [9] 0.235% | growth inhibition [10] -1.68% | viability increase [11] -1.58% | viability [12] 98.8% | viability [13] 104% | inhibition [14] 1.3% | RAM network inhibition [15] 0.93%

O=C1CCCC2=C1C(c1cccc(Br)c1)n1nc(-c3ccco3)nc1N2 (stereo not drawn)
100%: viability [6, 16]
inactive: Her2 level [2] 73% | viability [3] 95.5% | viability [4] 80.6% | viability [5] 103% | differential viability (reversal) ([6]; H69AR cells + 2 uM doxorubicin) 2.4% | inhibition [7] -1.73% | inhibition [8] -2.95% | growth inhibition [9] -11.7% | growth inhibition [10] -0.21% | viability increase [11] -2.06% | viability [12] 81.5% | viability [13] 76.5% | RAM network inhibition [15] 0.99%
95.5%: viability [1]
103%: viability [6, 17]

COc1ccc(NC(=O)C2CCCN2S(=O)(=O)c2cccc3cccnc23)c(OC)c1 (stereo not drawn)
95.9%: viability [6, 16]
active: inhibition [7] 91.4% | inhibition [8] 84.7% | growth inhibition [9] 98.5% | growth inhibition [10] 95.7%
95%: viability [6, 17]
96%: viability [1]
inactive: Her2 level [2] 106% | viability [3] 96% | viability [4] 90.5% | viability [5] 95% | differential viability (reversal) ([6]; H69AR cells + 2 uM doxorubicin) -0.87% | viability increase [11] -2.76% | viability [12] 91.6% | viability [13] 84.3% | inhibition [14] 0.91% | RAM network inhibition [15] -1.73%

CCOC(=O)N1CCC(NC(=O)c2cnn3ccccc23)CC1
87.1%: viability [6, 17]
inactive: Her2 level [2] 123% | viability [3] 112% | viability [4] 86% | viability [5] 87.1% | differential viability (reversal) ([6]; H69AR cells + 2 uM doxorubicin) 1.21% | inhibition [7] -1.2% | inhibition [8] 3.67% | growth inhibition [9] -12.9% | growth inhibition [10] -10.7% | viability increase [11] -1.34% | viability [12] 108% | viability [13] 99.9% | inhibition [14] 0.135% | RAM network inhibition [15] 2.01%
85.9%: viability [6, 16]
112%: viability [1]

COc1cc2c(cc1OC)-c1nnc(-c3cccs3)n1C(C)(C)C2
inactive: Her2 level [2] 95.5% | viability [3] 64.5% | viability [4] 114% | viability [5] 102% | differential viability (reversal) ([6]; H69AR cells + 2 uM doxorubicin) 2.48% | inhibition [7] 0.13% | inhibition [8] -4.17% | growth inhibition [9] -11.8% | growth inhibition [10] -8.72% | viability increase [11] -2.78% | viability [12] 90.4% | viability [13] 80.6% | inhibition [14] 0.115% | RAM network inhibition [15] 0.94%
102%: viability [6, 17]
99.1%: viability [6, 16]
64.5%: viability [1]

CC(=O)N(c1ccc(Br)cc1)C1C=CS(=O)(=O)C1 (stereo not drawn)
inactive: Her2 level [2] 96% | viability [3] 100% | viability [4] 87.9% | viability [5] 88.8% | differential viability (reversal) ([6]; H69AR cells + 2 uM doxorubicin) 4.71% | inhibition [7] -5.33% | inhibition [8] 1.5% | growth inhibition [9] -6.33% | growth inhibition [10] -16.4% | viability increase [11] -0.84% | viability [12] 107% | viability [13] 96% | inhibition [14] 2.17% | RAM network inhibition [15] -0.25%
100%: viability [1]
84.1%: viability [6, 16]
88.8%: viability [6, 17]
